“And” between values parts separate entries of the source, which are not always exact repeats. Identical values can stand only once. Counter-ions that a name gives are not always drawn.
Assays:
Experiment in all cases: cell viability relative to vehicle control; higher = less cytotoxic
Details in all cases: 10 µM
K562 = system: K562
Outline: (§1)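 CRISPR-edited mutant clones and isogenic wild-type clones from four leukaemia lines were screened against Selleck bioactive, kinase and epigenetic probe libraries, with identity-inconsistent compounds excluded. Each compound was acoustically dispensed at a single 10 µM dose into 384-well plates holding 2000 cells in 50 µL medium per well. After 48 h the supernatant was removed and CellTiter-Glo luminescence was read. Viability was expressed as percent of the on-plate vehicle control and analysed in Genedata Screener.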

MARIMO = system: MARIMO
Outline: as §1

MOLM14 = system: MOLM14
Outline: as §1

OCI-AML2 = system: OCI-AML2
Outline: as §1

| Compound | cell viability (K562; SRSF2 genotype: SRSF2 P95H/wt) | cell viability (K562; SRSF2 genotype: SRSF2 wt/wt) | cell viability (MARIMO; SRSF2 genotype: SRSF2 P95H/wt) | cell viability (MARIMO; SRSF2 genotype: SRSF2 wt/wt) | cell viability (MOLM14; SRSF2 genotype: SRSF2 P95H/wt) | cell viability (MOLM14; SRSF2 genotype: SRSF2 wt/wt) | cell viability (OCI-AML2; SRSF2 genotype: P95H/wt) | cell viability (OCI-AML2; SRSF2 genotype: wt/wt) |
| --- | --- | --- | --- | --- | --- | --- | --- | --- |
| CCCCCCCCCC=O [Decyl aldehyde] | 98.7% and 94.8% | 106% | 99.1% | 101% | 102% | 105% | 100% | 111% |
| CCCCCCCCCCCC[N+](C)(C)CCOc1ccccc1 [Domiphen Bromide] | 7.02% and 4.79% | 5.16% | 0.45% | 0.55% | 0.35% | 0.39% | 0.4% | 0.43% |
| Cc1cc(O)c2c(c1)C(=O)c1cccc(O)c1C2=O [Chrysophanic acid (Chrysophanol)] | 100% and 95.6% | 100% | 96.9% | 95.8% | 114% | 106% | 89.2% | 83% |
| COc1cc2c(cc1OC)[C@@H](Cc1ccc(Oc3cc(C[C@@H]4c5cc(OC)c(OC)cc5CCN4C)ccc3O)cc1)N(C)CC2 [Dauricine] | 38% and 41.8% | 18.5% | 2.46% | 15.1% | 1.5% | 1.07% | 5.34% | 4.94% |
| CC(=O)c1ccc(NN=C(C(N)=O)C2=NC(C)(C)Cc3ccccc32)cc1 | 79.9% and 87.9% | 86.9% | 56.1% | 58.1% | 15% | 14.7% | 30.5% | 40.5% |
| C[C@@H]1O[C@@H](O[C@H]2[C@H](Oc3cc(O)c(C(=O)CCc4ccc(O)cc4)c(O)c3)O[C@H](CO)[C@@H](O)[C@@H]2O)[C@H](O)[C@H](O)[C@H]1O [Naringin Dihydrochalcone (Naringin DC)] | 99.7% and 107% | 94.5% | 102% | 105% | 98.4% | 104% | 96.8% | 111% |
| CC1=C(CC[C@@H](C)CO[C@@H]2O[C@H](CO)[C@@H](O)[C@H](O)[C@H]2O)O[C@H]2C[C@H]3[C@@H]4CC=C5C[C@@H](O[C@@H]6O[C@H](CO)[C@@H](O[C@@H]7O[C@@H](C)[C@H](O)[C@@H](O)[C@H]7O)[C@H](O)[C@H]6O[C@@H]6O[C@@H](C)[C@H](O)[C@@H](O)[C@H]6O)CC[C@]5(C)[C@H]4CC[C@]3(C)[C@@H]12 [Pseudoprotodioscin] | 107% and 104% | 110% | 99.3% | 104% | 96.2% | 101% | 110% | 105% |
| COc1cc2nccc(Oc3ccc(NC(=O)C4(C(=O)Nc5ccc(F)cc5)CC4)cc3)c2cc1OC [Cabozantinib malate] | 21% and 29.7% | 23.6% | 67.3% | 87.3% | 6.23% | 7.8% | 23.3% | 27.8% |
| COC(=O)N[C@H](C(=O)N1CCC[C@H]1c1ncc(-c2ccc(-c3ccc(-c4cnc([C@@H]5CCCN5C(=O)[C@@H](NC(=O)OC)C(C)C)[nH]4)cc3)cc2)[nH]1)C(C)C [Daclatasvir Digydrochloride] | 79.2% and 78.8% | 75.9% | 62.1% | 73.5% | 67.7% | 77.9% | 78.2% | 74% |
| Cc1onc(-c2c(F)cccc2Cl)c1C(=O)N[C@@H]1C(=O)N2[C@@H]1SC(C)(C)[C@@H]2C(=O)O [Flucloxacillin sodium] | 96.6% and 89.9% | 94.3% | 100% | 108% | 95.6% | 96.5% | 99.6% | 107% |
| CCCCOc1nc(N)c2c(n1)N(Cc1cccc(CN3CCCC3)c1)CC(=O)N2 | 86.2% and 92.1% | 90% | 87% | 91.3% | 97.2% | 93.4% | 97.4% | 90.6% |
| O=C(Cc1ccccc1)Nc1nnc(CCSCCc2nnc(NC(=O)Cc3ccccc3)s2)s1 | 81.3% and 83.7% | 88.7% | 75.9% | 72.4% | 82.9% | 91.2% | 68.5% | 78.7% |
| C[C@@H]1CN(c2c(F)c(N)c3c(=O)c(C(=O)O)cn(C4CC4)c3c2F)C[C@H](C)N1 [Sparfloxacin] | 103% | 108% | 99.7% | 104% | 101% | 106% | 109% | 105% |
| COc1ccc2c(O[C@@H]3C[C@H]4C(=O)N[C@]5(C(=O)NS(=O)(=O)C6CC6)C[C@H]5/C=C\CCCCN(C)C(=O)[C@@H]4C3)cc(-c3nc(C(C)C)cs3)nc2c1C | 70.6% and 60.2% | 62.9% | 61.6% | 75.3% | 79.1% | 71.6% | 55.2% | 58.8% |
| O=C(O)CSCC(=O)NC1CCSC1=O (configuration not stated) [Erdosteine] | 101% and 96.3% | 97.8% | 101% | 102% | 97.8% | 98% | 89.9% | 96.9% |
| C=C(C)[C@@H]1CC[C@]2(C(=O)O)CC[C@]3(C)[C@H](CC[C@@H]4[C@@]5(C)CC[C@H](O)[C@@](C)(CO)[C@@H]5CC[C@]43C)[C@@H]12 [23-Hydroxybetulinic acid] | 93.7% and 96.8% | 91.1% | 96.6% | 107% | 100% | 103% | 103% | 109% |
| CCCCCCCCCCCCCCCCCC[N+](C)(C)C [Trimethyloctadecylammonium bromide] | 13.1% and 20% | 48.1% | 12.1% | 16.6% | 0.73% | 0.49% | 0.97% | 2.46% |
| C[C@@H](O)[C@H]1C(=O)N2C(C(=O)O)=C(S[C@@H]3CN[C@H](CNS(N)(=O)=O)C3)[C@H](C)[C@H]12 [Doripenem Hydrate] | 95.8% and 101% | 94.1% | 94.6% | 101% | 103% | 97.5% | 96.4% | 99% |
| N[C@@H](CSC(c1ccccc1)(c1ccccc1)c1ccccc1)C(=O)O | 43.2% and 34.9% | 34.4% | 7.81% | 4.29% | 8.53% | 2.73% | 7.71% | 11.8% |
| Cn1nnc(-c2ccc(-c3ccc(N4C[C@H](COP(=O)(O)O)OC4=O)cc3F)cn2)n1 [Tedizolid Phosphate] | 81.5% and 82.6% | 84.9% | 88.8% | 94.5% | 91.8% | 92.3% | 82.3% | 87.8% |

| Compound | cell viability (K562; SRSF2 genotype: SRSF2 P95H/wt) | cell viability (K562; SRSF2 genotype: SRSF2 wt/wt) | cell viability (MARIMO; SRSF2 genotype: SRSF2 P95H/wt) | cell viability (MARIMO; SRSF2 genotype: SRSF2 wt/wt) | cell viability (MOLM14; SRSF2 genotype: SRSF2 P95H/wt) | cell viability (MOLM14; SRSF2 genotype: SRSF2 wt/wt) | cell viability (OCI-AML2; SRSF2 genotype: P95H/wt) | cell viability (OCI-AML2; SRSF2 genotype: wt/wt) |
| --- | --- | --- | --- | --- | --- | --- | --- | --- |
| Oc1ccc(Cc2nc3c(Cc4ccccc4)nc(-c4ccc(O)cc4)cn3c2O)cc1 [Coelenterazine] | 96.7% and 92.9% | 101% | 94.9% | 93.5% | 86.2% | 97% | 98.8% | 98% |
| CCN(CC)CCCCNc1ncc2cc(-c3cc(OC)cc(OC)c3)c(NC(=O)NC(C)(C)C)nc2n1 | 46.4% and 47.9% | 49.4% | 54.2% | 51.9% | 48.3% | 47.7% | 38.1% | 40.1% |
| Cc1cn([C@H]2C[C@H](N=[N+]=[N-])[C@@H](CO)O2)c(=O)[nH]c1=O [Zidovudine (Retrovir)] | 96.5% and 101% | 101% | 102% | 113% | 95.5% | 105% | 101% | 105% |
| C[C@@H](c1ncncc1F)[C@](O)(Cn1cncn1)c1ccc(F)cc1F [Voriconazole] | 102% and 99.5% | 99% | 107% | 106% | 99.5% | 101% | 104% | 108% |
| CC(=O)O[C@]1(C(C)=O)CC[C@H]2[C@@H]3CCC4=CC(=O)CCC4=C3[C@@H](c3ccc(N(C)C)cc3)C[C@@]21C [Ulipristal acetate] | 91% and 94.2% | 86.7% | 81.7% | 95.2% | 82.3% | 93.6% | 84.6% | 89.5% |
| CC[C@H](Nc1ncnc2[nH]cnc12)c1nc2cccc(F)c2c(=O)n1-c1ccccc1 | 84.3% and 82.3% | 88.8% | 65.6% | 70.5% | 57.3% | 54.8% | 51.2% | 58.6% |
| COC(c1ccccc1)(c1ccccc1)[C@H](Oc1nc(C)cc(C)n1)C(=O)O [Ambrisentan] | 103% and 96.5% | 98.8% | 95.2% | 109% | 102% | 103% | 102% | 105% |
| COc1cc2c(cc1OC)-c1cc3ccc(OC)c(OC)c3c[n+]1CC2 [Palmatine chloride] | 82.8% and 81.3% | 75.1% | 81% | 93% | 82.6% | 86% | 81.9% | 80.9% |
| O=C1CCc2cc(OCCCCc3nnnn3C3CCCCC3)ccc2N1 [Cilostazol] | 97.9% and 98.4% | 96.8% | 103% | 102% | 100% | 101% | 109% | 97.9% |
| C[C@@H]1O[C@@H](OC[C@H]2O[C@@H](Oc3cc(O)c4c(c3)O[C@H](c3ccc(O)c(O)c3)CC4=O)[C@H](O)[C@@H](O)[C@@H]2O)[C@H](O)[C@H](O)[C@H]1O [Eriocitrin] | 110% and 103% | 108% | 105% | 100% | 117% | 110% | 98.4% | 94.6% |
| O=C1CCc2ccc(O)cc2N1 [7-Hydroxy-3,4-dihydrocarbostyril] | 110% and 104% | 102% | 105% | 112% | 107% | 103% | 101% | 107% |
| C=C[C@]1(C)C[C@@H](OC(=O)CSC(C)(C)CNC(=O)[C@H](N)C(C)C)[C@]2(C)[C@H](C)CC[C@]3(CCC(=O)[C@H]32)[C@@H](C)[C@@H]1O [Valnemulin HCl] | 83.2% and 84.6% | 75.3% | 74% | 74.9% | 80.8% | 80% | 60.7% | 65.5% |
| O=C1OC(C(O)CO)C([O-])=C1O.[Na+] (configuration not stated) [Sodium erythorbate] | 104% and 106% | 114% | 106% | 107% | 102% | 110% | 114% | 119% |
| CC1(C)CC[C@]2(C(=O)O)CC[C@]3(C)C(=CC[C@@H]4[C@@]5(C)C[C@@H](O)[C@H](O)C(C)(C)[C@@H]5CC[C@]43C)[C@@H]2C1 [Maslinic acid] | 84.2% and 80.1% | 84.5% | 91.3% | 108% | 90.7% | 86.9% | 77% | 82.2% |
| CC(C)COc1ccc(CNC(=O)N(Cc2ccc(F)cc2)C2CCN(C)CC2)cc1 [Pimavanserin] | 0.6% and 0.64% | 0.75% | 2.06% | 4.09% | 0.25% | 0.22% | 0.22% | 1.2% |
| CNC[C@H](O)c1ccc(O)c(O)c1 [Epinephrine bitartrate (Adrenalinium)] | 97.4% and 94.9% | 94% | 102% | 108% | 84.5% | 97.6% | 102% | 112% |
| Cc1cnc(Nc2ccc(N3CCN(C)CC3)cc2)nc1Nc1cccc(S(=O)(=O)NC(C)(C)C)c1 | 0.99% and 2.2% | 2.6% | 17.1% | 16.1% | 0.12% | 0.18% | 0.19% | 2.96% |
| Cc1ccccc1C(OCCN(C)C)c1ccccc1 (configuration not stated) [Orphenadrine citrate (Norflex)] | 96.7% and 92% | 91.3% | 79.7% | 97.3% | 93.3% | 98.1% | 83.2% | 95% |
| Cn1cnc2c(F)c(Nc3ccc(Br)cc3Cl)c(C(=O)NOCCO)cc21 [AZD6244 (Selumetinib)] | 79% and 92.2% | 75.3% | 37.5% | 36.3% | 44.6% | 31.3% | 39.6% | 43.6% |

Source: the supplement of paper PMC10981050
